Screening data (PubChem)
Pf growth 96h: P. falciparum growth inhibition at 96 hour, primary screen for plastid delayed-death inhibitors. P. falciparum luciferase reporter growth, 96 h. Potency, µM (series often up to 28.7 µM), for the others: at the highest dose activity change, negative = inhibition, most hits filed as inhibitors. actives 6.9% (n = 320,000). AID 504834; also: potency is read from the fitted curve at half-maximal effect
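Delayed-death screen, second-generation endpoint: infected erythrocytes, 2% hematocrit, 0.05% parasitemia final; 96 hours at 37 C, 5% CO2; luciferase detection reagent; luminescence decrease equals reduced growth.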
Pf growth 48h: P. falciparum growth inhibition at 48 hours (one generation) | AID 504832 | Potency, µM (highest dose often 28.7 µM), for the others: at the highest dose activity change, negative = inhibition, hits mostly inhibitors | actives 5.9% (n = 310,000) | P. falciparum luciferase growth in erythrocytes, 48 h; also: potency is read from the fitted curve at half-maximal effect
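Luciferase-expressing P. falciparum in infected erythrocytes (2% hematocrit, 0.1% parasitemia final) in RPMI 1640/0.5% Albumax were exposed to compound for 48 hours at 37 C, 5% CO2; growth read as luminescence.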
Giardia FBPA inh: inhibitors of Giardia lamblia fructose-1,6-bisphosphate aldolase. A8B2U2. purified Giardia FBPA. Potency, µM (doses to about 59.6 µM), for the others: at the top dose activity, negative = inhibition, hits mostly inhibitors. actives 0.71% (n = 290,000). AID 2451; also: potency is read from the fitted curve at half-maximal effect; nearly all actives have a fitted effect of over 55% in size
Target sequence (A8B2U2 whole entry, looked up): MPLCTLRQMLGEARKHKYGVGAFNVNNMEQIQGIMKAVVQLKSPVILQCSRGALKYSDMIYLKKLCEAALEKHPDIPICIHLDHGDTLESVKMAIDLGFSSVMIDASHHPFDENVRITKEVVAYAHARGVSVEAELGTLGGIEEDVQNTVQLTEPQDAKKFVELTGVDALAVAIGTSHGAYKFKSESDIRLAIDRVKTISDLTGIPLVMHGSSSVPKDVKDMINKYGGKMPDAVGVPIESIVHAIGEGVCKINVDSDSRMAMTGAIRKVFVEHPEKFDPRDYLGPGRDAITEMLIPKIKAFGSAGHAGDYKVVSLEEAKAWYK
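40 nM FBPA preincubated 10 min at RT with compound (up to 57.5 uM final), then substrate plus GAPDH/TPI/NAD/arsenate coupling and diaphorase/resazurin added. Fluorescence read after 20 min at RT, 525/598 nm.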
Sm TGR inh: blocks Schistosoma mansoni thioredoxin glutathione reductase; Q962Y6; actives 3% (n = 360,000); purified TGR, DTNB reduction, TNB absorbance 405 nm; Potency, µM (highest dose often 114 µM), for the others: at the top dose activity change, negative = inhibition, most hits filed as inhibitors; AID 485364; also: potency is read from the fitted curve at half-maximal effect; nearly all actives have a fitted effect of over 60% in size
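TGR 20 nM + NADPH 100 uM (dispensed conc.), cpd preinc 15 min RT; start with NADPH (500 uM addition) then DTNB (15 mM addition). Kinetic TNB absorbance, 405 nm filter. Four-parameter Hill fit across titration.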
HCMV antiviral: human cytomegalovirus inhibition | HFF cells, HCMV-luciferase reporter, 72 h; active compounds read low | activity change, negative = inhibition, % at 57.5 µM | actives 4.5% (n = 410,000) | AID 1259415; in the data active = activity change below about -60%; inconclusive = no clear call, values can overlap the other calls; inactive = above about -39%
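Steps: HFFs plated, 16 h 37C; compounds added; HCMV-luciferase added to MOI 1 PFU/cell; 72 h 37C; OneGlo reagent, 5 min room temperature; luminescence read, normalized to controls.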
* marks the source's active call; other numbers are inactive results; u = inconclusive; x = no result given; [ ] = another dose, or the depositor's remark. An excerpt weighted towards active compounds, which were near 14% of everything screened. Unless noted, calls follow the shape of the dose curve; as a rule, active = well fitted curve in the direction sought with a large enough effect; inconclusive = small, poorly fitted or top-dose-only effect, or another doubt; inactive = no such curve, though single readings can be large; an effect the other way counts as inactive or inconclusive. % is scaled to controls: 0 for no effect and ±100 for the full control effect.

SMILES	Pf growth 96h	Pf growth 48h	Giardia FBPA inh	Sm TGR inh	HCMV antiviral
CCOC(=O)[C@]12CCC=C1N(CCC1=CCCCC1)C(=O)[C@H](CC(=O)NCc1ccccc1)C2	x	x	x	x	-19
COc1ccccc1N=Nc1nc(-c2ccccc2)c(-c2ccccc2)[nH]1	2.3µM*	13%	14%	-7%	4
O=C(/C=C\c1ccc2c(c1)OCO2)Nc1c2c(nn1-c1ccc(Cl)cc1)CSC2	10µM*	u	0%	-15%	6
CCCCNC(=O)Cn1c(=O)n(C)c2ccccc21	7.4µM*	17%	1%	5%	1
Cc1ncc(C[n+]2csc(CCOC(=O)CC3C4CC5CC(C4)CC3C5)c2C)c(N)n1 (centres undefined)	u	9%	-10%	u	33
CNC(=O)c1nnsc1S(=O)(=O)c1ccc(Cl)cc1	u	u	1%	0.28µM*	-94*
Cc1cc(C)c(C(=O)c2ccc(C(=O)NC(C)(C)C)cc2)c(C)c1	3.3µM*	x	9%	-1%	4
CCS(=O)(=O)c1ncc(Cl)c(C(=O)Nc2ccc(S(=O)(=O)N(C)c3ccccc3)cc2)n1	-7%	-5%	1%	0.5µM*	-101*
C=C1C=C(C(F)F)n2ncc(C(=O)Nc3ccc(C(C)CC)cc3)c2N1 (centres undefined)	-16%	u	x	x	x
COC(=O)C1=C(C(=O)OC)SC2(S1)C(C(=O)OC)=C(C(=O)OC)Sc1c2ssc1=O	x	x	x	x	-77*
O=C(Nc1ccccc1)c1cc(C2COCCN2C(=O)CCCc2ccccc2)on1 (centres undefined)	x	x	x	x	5
COc1cccc(C(=O)NC(=S)Nc2ccc(N3CCCC3)cc2)c1	41%	u	2%	u	17
COc1ccc(NC(=O)COc2cccc(C(F)(F)F)c2)cn1	0%	u	x	-5%	-14
Cc1ccc(/C=C/C(=O)c2ccc([N+](=O)[O-])o2)cc1	-9%	u	x	14µM*	-79*
O=C(c1ccc2c(c1)N(Cc1ccc(Cl)cc1)C(=O)c1ccccc1S2(=O)=O)N1CCCC1	x	x	x	-8%	-12
COc1ccc(Cl)cc1NC(=O)c1ocnc1C	1µM*	-2%	-3%	-17%	-27
O=C1N=C(N2CCN(c3ccccc3)CC2)S/C1=C/c1cccs1	13µM*	-17%	-5%	0%	2
Cc1ccc(C(=O)Nc2cccc(O)c2)cc1S(=O)(=O)N1CCCCCC1	-7%	6%	-1%	-4%	36
COCC(=O)N(Cc1ccccc1)c1ccccn1	u	4%	2%	50%	50
O=C(Nc1nc2ccccc2s1)c1ccc(N2CCCCC2)c([N+](=O)[O-])c1	u	48%	1%	-14%	-72*
COc1ccc(/C=C2/SC(=S)N(CCCC(=O)N3CCN(C)CC3)C2=O)cc1	13%	u	-3%	-9%	-100*
COC(=O)C1=CN(Cc2cccs2)C=C(C(=O)OC)C1c1cccc(Cl)c1	u	9.3µM*	-4%	6%	-14
CC1=C(c2ccc(Cl)cc2)S(=O)(=O)NC1=NCCCN1CCN(c2cc(C)ccc2C)CC1	x	x	x	-1%	-100*
CCOc1ccc(NCc2cccn2-c2nnc(N3CCC(C(=O)NCc4ccc(C)cc4)CC3)s2)cc1	x	x	x	-1%	-76*
O=C(COC(=O)c1ccc[nH]c1=O)NCC12CC3CC(CC(C3)C1)C2	4%	33%	x	1%	25
SMILES	Pf growth 96h	Pf growth 48h	Giardia FBPA inh	Sm TGR inh	HCMV antiviral
CSCCCNC(=S)Nc1cccc(S(=O)(=O)NC2=NCCC2)c1	1%	-9%	-6%	u	u
Cc1nn(-c2ccccc2)c(Cl)c1C(=O)N1CCN(c2ncnc3c2cnn3-c2ccccc2)CC1	u	u	-4%	-18%	-105*
CCOC(=O)C(CC)Sc1c(CC)cnc2c1c(=O)n(C)c(=O)n2C (centres undefined)	x	x	x	-3%	7
CCO[C@H]1OC(C(=O)N2CCN(Cc3ccccc3)CC2)=C[C@@H](c2coc3ccccc3c2=O)[C@@H]1CCCO	u	u	4%	-23%	-15
CS(=O)(=O)Nc1cccc(-c2nc(NCc3ccccc3)c3ccccc3n2)c1	x	x	-4%	x	x
Cc1ccccc1CN1CCN(CC(=O)NCc2ccco2)C1=O	u	-4%	1%	40µM*	-13
CCCCOc1ccc(C(=O)NCC(=O)OCCCOC(=O)CNC(=O)c2ccc(OCCCC)cc2)cc1	x	x	x	x	17
N#Cc1ccccc1Cn1c(SCC(=O)NCc2ccccc2)nc2ccccc21	x	x	x	0%	u
CCCNC(=O)N1CCN(c2nc(C(C)C)c3c(c2C#N)CC(C)(C)OC3)CC1	-3%	x	0%	5%	-66*
CN(C(=O)COC(=O)CSc1ccc(C(N)=O)cc1[N+](=O)[O-])C1CCCCC1	21%	5%	x	0%	-7
Cc1ccc(-n2ncc3c(SCc4ccccn4)ncnc32)c(C)c1	u	u	-2%	3%	-101*
COc1ccc(C)cc1NS(=O)(=O)c1ccc2c(c1)NC(=O)C(C)S2 (centres undefined)	54%	u	-23%	-2%	-77*
Cc1cc(C)c(NC(=O)CS)c(Cl)c1	u	-17%	-2%	u	-31
CCNC(=O)NC(=O)C(C)Sc1nc2cc(C(=O)OC)ccc2c(=O)n1-c1ccccc1 (centres undefined)	78%	21%	0%	7%	-3
Cc1ccc(C)c(NC(=O)n2ncc3cc(Cl)ccc32)c1	x	x	x	-1%	9
CC(C)CNC(=O)c1csc(C(O)C(C)C)n1 (centres undefined)	x	x	x	x	-3
CCOc1ccc(OCCC(=O)OCC(=O)NC2CCCC2)cc1	-20%	-13%	x	u	0
CCC1(O)CC(c2ccccc2)=NN1C(=O)c1ccccc1F (centres undefined)	x	x	x	x	-10
CCOC(=O)c1cc(-c2ccccc2)sc1NC(=O)C(C)(C)C	u	9.3µM*	2%	13%	-11
COCC(=O)N1CC(=O)N2[C@@H](CO)[C@H](c3ccc(Br)cc3)[C@@H]2C1	x	x	x	x	3
CCOC(=O)[C@]12Cc3ccccc3[C@H]1N(C(C)C)C(=O)c1ccccc12	x	x	x	x	-105*
CCN(CC)S(=O)(=O)c1ccc(C(=O)Nc2cc3oc4ccccc4c3cc2OC)cc1	u	-13%	2%	-5%	-26
CN(CCc1ccccn1)Cc1ccc(Cl)cc1	4%	-1%	-27%	-10%	33
